40 sequences from the supplement of paper PMC6555819 can be followed below.

The subject of this assay is RARb homodimer (NR concentration 270 nM). The experiment in a line: PBM binding z-score (relative to random genomic background probes); higher = stronger binding; sequences stand for … in GC…GCGATTGACAGCGTAGAATGAAGG
The procedure, abridged: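 Each nuclear receptor dimer, without ligand, was incubated for 1 h on custom Agilent 4×180K protein-binding microarrays. Binding was detected with antibodies against each partner (one per run), and scanned fluorescence was regression-normalized. The binding z-scores are referenced to random human genomic background probes.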
AGAATGAGGTTAAGTTCAGGGAAACAGAATACAT returned a PBM binding z-score of 2.6.
Next, CCTACTGGACCAAGGTCATTGATCAGTCAAAGCA: 3.4; ATCTCTAGGTTAAGATAGTTCAGTGAATGCAAAT: 1.9.
For the sequence CAAACTAGTTCAAGAGGTCAAAGTCCGCTTCCCG, the PBM binding z-score amounted to 4.85.
CCTACTGGGCCATTCAGAGGTCAATGATCATATG returned a PBM binding z-score of 4.28.
Turning to AGAATGGGGTTACCAAAGATCAGGGAAACGCTTG, the PBM binding z-score came to 1.08.
Next, ATCGAAAGGTCCAAGGTGAGTATACCCACCCGAA: 0.938; ACTCGGATGACAAAGGTCAGAGCTACGCCAGTGA: 3.9.
In the case of AGTCAAAGTTCATCTAGGTAACATAAGATATGCT, the PBM binding z-score was determined as 3.71.
Next, CCTAGTTGGTCAAGGTCACACCCGCTATAGGTAC: 4.39; TCTAGTTGGTCACGGAGGTCACAAACGACGGGTA: 4.21; AGAATGAGGTTAAACGTAGATCAGGGAAGAAAGT: 1.19.
The figure for ACTTACGGCTCAACGAGGTTATAGCACGCGTATA is 0.526.
Next, AATACAGGGTGACTAGGCCAGAGTAGGTACGAAT: 0.729; GCTGCTAGTTCAACTGATGGTCAGCTAAAGCTCG: 1.21; TAGCCTAGGTCATTCAGGGGCCAGCATAGAAAGC: 3.42.
TTGCCTAGGTCATTGGGCCAGTATAGTACGCATC returned a PBM binding z-score of 2.92.
Next, AGAATGAGATTACCAAAGATCAGGGAAACGCTTG: -0.938; ATCGAAAGGTCGACCAGGTGAGTATACACCGTTT: 2.97.
The figure for CCTTACGGGTTACTCCAGGTTATAGCATCGGAGT is 0.561; for TCTGCTAGGTCAACGTTGGTCAGCTAATCTGCTA it is 3.31; for ATATGTAGGATAGCTGGGGTCATTCAGACTAGGC it is 3.16.
The figure for CCTAGCAGGCCAATCTAGGTCACTCAAGGCTTGA is 2.68.
For the sequence CAAACTAGGTCACAGTGGTCAAAGTCCGTGCGTA, the PBM binding z-score was found to be 3.62.
The figure for CAAACTAGGTCACTAAAGGTCAAAGTCGAATGAC is 5.66; for GCTTACGGGTCCAAGGTTATAGCATGAATAGAAT it is 0.871.
The figure for ATATGTAGGTTATCGGGTCATACAGTTTGCGCAT is 3.17; for TACCCTAGGTCATTCAGGGGCCAGTATAGAAAGC it is 3.8.
TCTTGTAGATCAACAGGAGGTTAATAAAGATCGA yielded a PBM binding z-score of 0.497.
In turn, TCTAGTTGGTCTAAGGTCACACACTCGAAATGCG displayed a PBM binding z-score of 4.29.
The figure for TAGCCTAGGTCATGGGCCAGTGTACCACGCGAAC is 3.09; for CCTACGGGGCCACGAAAGGTCATTGATTCAGTGA it is 5.16.
For the sequence TCTTGTAGATCGATAGAGGTTAAGAAAGTGCGCT, the PBM binding z-score came out at 0.946.
With AGAATGAGGTTACCAAAGGTCAGGGAAACGCTTG, the PBM binding z-score stood at 5.13.
The figure for CCGAGTTGGTCAAGGTCACACACGCTATAGGTAC is 4.42; for ACTTACGGGTCTACGAGGTTATAGCACGCGTATA it is 0.753.
The figure for AGTCAAAGTTCAGGACGACGTAACGTAAAGCACG is 2.77.
CGTCCAAGGTCAGCGGGTCAGTGAAAGCGACGTG: the PBM binding z-score turned out to be 4.69.
The figure for ATATGTAGGTTAGCTGGGGTCCTTCAGACTAGGC is 0.736; for GATATAGGGTCAGCTAGAGGCCAGAGTATGGAAA it is 3.75.
